OTUD3 inh = blocks human OTUD3 ubiquitin-rhodamine cleavage; Q5T2D3; purified OTUD3, Ub-rhodamine fluorescence, 2 h; inhibition, % at 25 µM; hit rate 0.7% among 47,000; AID 1645858
Target sequence (Q5T2D3 whole entry, looked up): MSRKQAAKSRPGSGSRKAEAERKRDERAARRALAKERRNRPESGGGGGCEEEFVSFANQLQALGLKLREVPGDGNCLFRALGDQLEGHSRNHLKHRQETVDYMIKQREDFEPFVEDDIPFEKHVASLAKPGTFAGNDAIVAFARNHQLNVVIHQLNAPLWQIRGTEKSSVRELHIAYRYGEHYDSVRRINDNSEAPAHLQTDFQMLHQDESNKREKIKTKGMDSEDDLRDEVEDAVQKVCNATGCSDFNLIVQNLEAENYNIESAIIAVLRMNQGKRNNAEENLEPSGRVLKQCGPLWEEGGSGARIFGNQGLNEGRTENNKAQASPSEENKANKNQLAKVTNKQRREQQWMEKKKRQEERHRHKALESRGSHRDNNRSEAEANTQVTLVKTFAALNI
USP17 block = blocks human USP17 ubiquitin-rhodamine cleavage; A8MUK1; purified USP17, Ub-rhodamine cleavage fluorescence, 3 h; inhibition, % at 50 µM; hit rate 6.5% among 47,000
USP8 block = inhibitors of human USP8 deubiquitinase. P40818. purified USP8, Ub-rhodamine cleavage fluorescence, 30 min. inhibition, % at 20 µM. hit rate 4.2% among 47,000
USP28 block = blocks human USP28 ubiquitin-rhodamine cleavage; purified USP28, Ub-rhodamine cleavage fluorescence, 30 min; inhibition, % at 25 µM; hit rate 3% among 47,000
USP30 block = human USP30 deubiquitinase inhibition; Q70CQ3; inhibition, % at 25 µM; purified USP30, Ub-rhodamine cleavage fluorescence; hit rate 5.3% among 47,000
A number is an active result; n = inactive; x = no result given. Sampled rows, rich in hits. Any-hit rate of the full collection: about 13%. Rule as the data show it: active = inhibition above about 30%; inactive = the rest.

SMILES	OTUD3 inh	USP17 block	USP8 block	USP28 block	USP30 block
Cc1nn(-c2ccccc2)c2[nH]c(=O)c(CNc3ccccc3)cc12	n	n	n	n	n
Cc1nc(-c2ccccc2)sc1C(=O)CSc1ccc(F)cc1	n	n	n	n	32
CC1CCN(CCNC(=O)c2nn(-c3ccccc3)c3c(=O)n(C)cnc23)CC1	n	n	n	n	n
Cc1ccc(-c2noc3ncnc(NCc4ccco4)c23)cc1	n	n	n	n	n
Cc1nn(C)c2c1[C@@H](c1ccc(F)cc1)[C@H](NC(=O)c1ccccc1)C(=O)N2	n	n	n	80.5	n
O=c1[nH]c(=O)c2c(-c3cccc4ccccc34)ccnc2[nH]1	n	n	n	n	n
N#Cc1cnc(N2CCN(c3cccc(Cl)c3)CC2)nc1	n	n	n	n	n
O=C(Nc1ccccc1F)c1sccc1Oc1ccc([N+](=O)[O-])cc1F	n	45.5	86.9	n	40.1
COc1ccccc1COc1ccc2c(C)c(CC(=O)N3CC[C@@]4(O)CCCC[C@H]4C3)c(=O)oc2c1	n	n	n	n	n
CCn1cnc2c1c(=O)n(CC(=O)NCc1ccccc1Cl)c(=O)n2Cc1ccccc1	n	55	n	n	n
COc1ccc(CC(=O)NCC(=O)N2CCC3(CC2)NCCc2[nH]cnc23)cc1	n	n	34	n	n
O=C(Nc1cc(S(=O)(=O)Nc2ccc(Cl)cc2)ccc1O)c1cc2c(s1)CCC2	n	n	99	n	n
O=C(Cc1nnc(-c2cnccn2)o1)NCc1ccc(Cl)cc1	n	n	n	n	n
Cc1nc(-c2noc(-c3ccncc3)n2)cn1CC(=O)N1CCN(c2ccc(F)cc2)CC1	n	n	n	n	62
COc1ccc(-c2cc3n(C)c(C)c(CCC(=O)NCc4ccccc4F)c(=O)n3n2)cc1	n	n	n	n	n
CCC1(c2ccccc2)NC(=O)N(CC(=O)N(C)Cc2ccccc2)C1=O (configuration not stated)	n	n	n	n	n
CCC1CCCCN1CCCN1C(=O)C2C(C(=O)Nc3cccc(Cl)c3)C3C=CC2(O3)C1C(=O)NC1CCCCC1 (configuration not stated)	n	n	n	n	n
N#Cc1c(N)nc2c(c1-c1ccccc1)CCc1ccccc1-2	n	n	n	n	n
Cc1ccc(Cn2nnc(-c3ccccc3Cl)n2)cc1	n	n	n	64	n
Cc1nc(-c2cccc(NC(=O)c3ccccc3)c2)cs1	n	n	n	n	n
O=[N+]([O-])c1ccc(-c2nc3ccccn3c2Br)cc1	n	38.6	n	n	44.1
CCCn1c(=O)n(CC(=O)c2ccc(Cl)cc2)c2c(C(N)=O)nc(-c3ccco3)nc21	n	38.1	n	n	n
O=C(CCCC(=O)N(c1cccc(C(F)(F)F)c1)C(C(=O)NC1CCCC1)c1ccc(Cl)cc1)Nc1ccccn1 (configuration not stated)	n	n	n	n	n
NC(=O)c1c(NC(=O)c2cc(-c3ccccc3Cl)nc3ccccc23)sc2c1CCCCC2	n	n	n	n	n
COc1ccc(C2CC(c3ccc(OC)cc3)n3ncnc3N2C(=O)C2CC2)cc1 (configuration not stated)	n	n	n	n	37
SMILES	OTUD3 inh	USP17 block	USP8 block	USP28 block	USP30 block
COc1ccc(Cl)cc1N(C)C(=O)c1noc2c1CCc1sccc1-2	n	n	n	n	34
Cc1cccc(NC(=O)Cn2cc(S(=O)(=O)N3CCOCC3)ccc2=O)c1	n	n	n	n	n
O=C(/C=C/c1cccc(F)c1)NCc1nnc2ccccn12	n	n	n	n	n
O=c1c(O)c(-c2ccc(O)c(O)c2)oc2cc(O)cc(O)c12	95.2	97.3	n	98.4	81.0
CCOc1ccccc1N(C(=O)c1ccc2c(c1)OCCO2)C(C(=O)NC1CCCCC1)c1ccc(O)cc1 (configuration not stated)	n	n	n	n	n
CSc1cccc(NC(=O)c2nc(-c3ccc(C)cc3)n3c2CCCCC3)c1	n	n	n	n	n
C[C@@H](C(=O)NCc1ccc2c(c1)OCO2)N1C(=O)N2CCc3c([nH]c4ccccc34)[C@@]2(C)C1=O	n	n	n	n	33
O=C(CNC(=O)c1ccc2nc(-n3cccc3)sc2c1)NCc1ccccc1Cl	n	n	46	n	n
CCN1CCCn2nc(C3CCN(C(=O)Nc4ccccc4C)CC3)cc2C1=O	n	n	n	n	n
Cc1nc2ccc(NC(=O)c3ccccc3OCC(=O)Nc3ccccc3F)cc2s1	n	n	n	n	n
CC(C)Cn1nc(C(=O)N(CCc2cccs2)Cc2cccs2)c2ccccc2c1=O	n	32.5	n	n	n
CCc1cccc(NC(=O)c2cc(-c3ccccn3)n[nH]2)c1	n	n	n	n	n
CN(C)C(=O)CNC(=O)c1ccc2onc(-c3coc(-c4ccccc4)n3)c2c1	n	41.7	n	n	n
Cc1cc(C)nc(NC(=O)c2c(C)nc3sccn23)c1	n	31	n	x	x
Cc1sc(NC(=O)CNc2ccccc2)nc1-c1ccc2c(c1)CCN2C(=O)C1CCCCC1	n	47	63	n	n
Cc1cc(NC(=O)c2ccccc2C(F)(F)F)n(-c2nc3ccccc3n2Cc2ccc(C#N)cc2)n1	n	n	n	n	n
Cc1ocnc1C(=O)N[C@@H]1C[C@@H](Oc2ccccc2)[C@H](O)[C@H]1N1CCCC1	n	n	n	n	n
COc1cc2c(cc1OC)C(COc1ccc([N+](=O)[O-])cc1)N(C(=O)COc1ccccc1)CC2 (configuration not stated)	n	n	n	n	n
Cc1cccc(N2C(=O)/C(=C\c3ccc(N4CCOCC4)s3)c3ccccc3C2=O)c1	n	42	41	n	n
COC(=O)COc1ccc(/C=N/NC(=O)c2ccc(CN3CCc4ccccc4C3)cc2)cc1	n	n	36	n	54
O=C(NCc1cccc(NC(=O)C2CC2)c1)Nc1cccc2ccccc12	42	54	n	n	n
O=C(CN1C(=O)CSc2cccn2-c2ccccc21)NCc1ccc(Cl)cc1	n	40	n	n	n
Cc1nn(-c2ccccc2)c2[nH]c(=O)c(CNCc3ccco3)cc12	n	n	n	x	x
CS(=O)(=O)c1cccc(C(=O)Nc2sc3c(c2C(N)=O)CCCCC3)c1	n	n	n	n	n
O=C1CCC[C@@H]2[C@H](C[C@H](c3ccccc3)N2C(=O)COc2ccc(F)cc2)N1	n	n	n	n	n
SMILES	OTUD3 inh	USP17 block	USP8 block	USP28 block	USP30 block
CN(C)CCN(C1CCN(CCc2cccs2)CC1)S(C)(=O)=O	n	n	n	n	n
CSc1ccccc1C(=O)Nc1sc2c(c1C(N)=O)CCCCC2	n	37.6	n	n	n
CCN(CC)S(=O)(=O)c1ccc2oc(N3CCOCC3)nc2c1	n	n	68	n	n
Cc1ccc(C(=O)N2CC[C@@H]3[C@H](C2)CN3C(=O)c2ccccc2)cc1	n	n	n	n	30
COc1ccc(Cn2c(SCC(=O)Nc3cc(C)[nH]n3)nc3nccnc3c2=O)cc1	n	48.3	n	n	48.9
Clc1ccccc1Cn1c(C2CCCO2)nc2ccccc21 (configuration not stated)	n	n	n	n	31
CCCN1C(=O)Cc2c(C)nc(-c3cccc(F)c3)nc21	n	n	75.1	n	n
O=C(CSc1nnc(-c2cccnc2)o1)NCCc1ccccc1	n	n	n	n	n
O=C1COc2ccc(Br)cc2CN1Cc1ccccc1F	n	n	n	39.9	n
